Drawing on PubChem BioAssay AID488969 (Vanderbilt High Throughput Screening Facility, 2010), this text covers z-score for 113 compounds.

The full ranking holds about 110,000 compounds; the median of “z-score” is about -0.1, and the highest 2% start at about 2. For the sample, the highest values were picked, then their nearest neighbours and some compounds at random. Activity calls are given as the source filed them.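 How the source made its calls: active means z-score in the third read window above 3 or below -3; inactive means the rest.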

The target of the experiment is Metabotropic glutamate receptor 8 (Rattus norvegicus) (UniProt P70579). As to the kind of experiment: mGluR8 Gi/Go-coupled signaling modulation – cell-based, rat, thallium flux, HTS, primary screen (AID 488969). The following applies: HEK293 rat mGluR8, GIRK (G protein-gated inwardly rectifying potassium channel) thallium flux, FluoZin2; at 10 µM; stronger effect = higher value; submaximal glutamate (EC20) added with thallium.
Sequence of Metabotropic glutamate receptor 8 (Rattus norvegicus) (P70579 whole entry, looked up): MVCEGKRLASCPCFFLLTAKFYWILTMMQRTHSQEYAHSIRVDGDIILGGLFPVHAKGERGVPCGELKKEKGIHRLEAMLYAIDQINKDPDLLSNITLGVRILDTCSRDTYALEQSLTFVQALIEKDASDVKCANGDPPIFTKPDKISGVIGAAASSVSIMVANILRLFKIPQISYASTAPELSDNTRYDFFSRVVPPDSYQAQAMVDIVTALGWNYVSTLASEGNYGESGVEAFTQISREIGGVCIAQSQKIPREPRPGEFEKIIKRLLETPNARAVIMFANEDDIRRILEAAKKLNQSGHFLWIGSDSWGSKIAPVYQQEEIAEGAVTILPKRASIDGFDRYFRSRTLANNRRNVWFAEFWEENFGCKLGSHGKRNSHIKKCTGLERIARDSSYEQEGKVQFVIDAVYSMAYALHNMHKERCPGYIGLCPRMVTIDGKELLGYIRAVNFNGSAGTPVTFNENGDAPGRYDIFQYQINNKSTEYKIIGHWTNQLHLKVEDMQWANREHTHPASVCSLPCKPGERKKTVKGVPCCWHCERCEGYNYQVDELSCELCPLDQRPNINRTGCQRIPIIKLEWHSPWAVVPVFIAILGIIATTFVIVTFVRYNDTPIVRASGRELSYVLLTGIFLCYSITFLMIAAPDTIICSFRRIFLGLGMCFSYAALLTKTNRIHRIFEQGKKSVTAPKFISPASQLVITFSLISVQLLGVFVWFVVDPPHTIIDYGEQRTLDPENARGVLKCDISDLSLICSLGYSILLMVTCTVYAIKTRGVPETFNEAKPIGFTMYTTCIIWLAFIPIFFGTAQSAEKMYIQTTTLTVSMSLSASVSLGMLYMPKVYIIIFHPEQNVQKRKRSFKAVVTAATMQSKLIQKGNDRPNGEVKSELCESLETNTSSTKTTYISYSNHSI
For the compound `COc1ccccc1C(=O)NCC1CCN(c2ccc(S(=O)(=O)N3CCOCC3)cc2)CC1`, the z-score came to -0.35.
With `Cc1nc(SC2CCOC2=O)c2c(C)c(C)sc2n1` (stereo not drawn), the z-score is 4.12 (active).
In turn, `CC(C)(C)Nc1nc(N2CCCC2)nc(N2CCCC2)n1` showed a z-score of -0.14.
Consider `COCCCNC(=O)C(C#N)c1nc2ccccc2nc1N1CCCC1` (stereo not drawn), for which the z-score is -0.459.
Take `Cc1cccc(Nc2nc(N)c([N+](=O)[O-])c(N3CCCC(C)C3)n2)c1` (stereo not drawn): the z-score was -0.0648.
Under `Cc1nc(NC2=NCN(CC3CCCO3)CN2)nc2ccccc12` (stereo not drawn) stands 0.234; under `COC1(c2ccccc2)NC(=S)NN=C1c1ccccc1` (stereo not drawn), 0.721.
Take `N/C(COc1cccc(C(F)(F)F)c1)=N\NC(=O)c1cccnc1Oc1ccccc1`: the z-score was -0.285.
For `O=C(CCn1nc(-c2ccccc2)ccc1=O)N1CCOCC1`, the z-score came to 0.676.
Under `COc1cccc(C(=O)NC(=S)Nc2ccc3c4c(cccc24)CC3)c1` stands 2.83.
Under `COc1ccc(/C=C2\NC(=S)N(CC3CCCO3)C2=O)c(OC)c1` (stereo not drawn) stands 0.39; under `COCCCn1c(C)nnc1SCC(=O)NCc1ccco1`, -0.305; under `CC(NC(=O)C1CCN(S(=O)(=O)c2cc([N+](=O)[O-])ccc2Cl)CC1)c1ccccc1` (stereo not drawn), -0.238.
Then `CN1CCN(C(=O)CN(c2cccc(Cl)c2)S(=O)(=O)c2ccccc2)CC1`, with -0.681; and `Cc1ccc(-c2nnc3c4ccccc4c(C)nn23)cc1S(=O)(=O)N1CCN(C)CC1`, with -0.999; and `Cc1cc(NC(=O)c2ccc(C)s2)n(-c2ccccc2)n1`, with 0.239.
With `CC(C)n1c(-c2ccc(C(C)(C)C)cc2)n[nH]c1=S`, the z-score is 8.21 (active).
Regarding `COC(=O)c1ccc(NC(=S)NC(=O)c2cc(-c3ccccc3)nc3ccccc23)cc1`, the z-score was 8.36 (active).
Under `Cc1ccc(/C=N/Nc2ncc(Cl)cc2Cl)s1` stands 0.576.
Under `Cc1ccc(Nc2nc(N)c([N+](=O)[O-])c(N3CCOCC3)n2)cc1C` stands -0.153.
Consider `COc1cc(NC(=O)C2CCCCC2)c2ncccc2c1`, for which the z-score was -0.248.
For the compound `CCOC(=O)c1cnc(-c2ccccc2)nc1Oc1ccc(Cl)cc1`, the z-score is -0.241.
Under `O=C(NCC1CCCO1)c1cccc(F)c1` (stereo not drawn) stands 0.371; under `Nc1nc(SCC(=O)NCCCO)nc2sc3c(c12)CCC3`, 1.08.
As for `O=C1NC(=O)C2(COC(c3ccccc3Cl)OC2)S1` (stereo not drawn), the z-score worked out at -0.116.
`COc1ccc(/C=N/NC(=O)CSc2nnc(CCCc3ccc(OC)c(C)c3)o2)cc1`: the z-score is -0.18.
Consider `S=C(NCCc1ccccc1)Nc1ccc(Br)cc1`, for which the z-score came out at 0.268.
As to `COc1ccccc1-n1c(CNC(=O)COc2ccccc2)n[nH]c1=S`, the z-score turned out to be 2.71.
For `COc1ccc2nc(/N=C\N(C)C)sc2c1`, the z-score is 0.401.
Under `Clc1ccc(C(c2nnnn2C2CCCC2)N2CCSCC2)cc1` (stereo not drawn) stands -0.998; under `Cc1noc(/C=C/N(C)C)c1S(=O)(=O)N1CCCC(C(=O)NCCC2=CCCCC2)C1` (stereo not drawn), -0.237; under `N#Cc1c(NC(=S)NC(=O)c2ccccc2)sc2c1CCC2`, 0.849.
Under `Cc1ccc(C2CC2c2n[nH]c(=S)n2-c2ccc(C)cc2)cc1` (stereo not drawn) stands 2.34; under `C=CCC1(O)CC(c2ccco2)NC(c2ccco2)C1CCC` (stereo not drawn), 1.08; under `CCOC(=O)C1=C(CC)Nc2ccccc2N=C1NC(=O)Nc1ccccc1OC`, 0.249.
Then `Cc1cc2nc3c(c(=O)n2[nH]1)CCCC3`, with -0.219; and `CCCn1nnc(NC(=O)c2sc3ccccc3c2Cl)n1`, with 0.0281; and `Cc1nc2ccccn2c1C(=O)NN`, with 2.34.
On to `O=C(CCNc1ccccc1)c1cccc([N+](=O)[O-])c1`, for which the z-score is -0.134.
As for `Cc1cc(NC(=O)CCC(=O)NNC(=O)c2ccc(C(C)(C)C)cc2)no1`, the z-score was -0.141.
With `C/C(=N\NC(=O)c1ccco1)c1cc2ccccc2o1`, the z-score is 0.664.
Under `CCC(C)N1CC(C(=O)O)CC1=O` (stereo not drawn) stands -0.0459; under `Cc1cccc(OC(C)C(=O)N2CCCc3ccccc32)c1` (stereo not drawn), -0.141; under `CCOc1ccccc1NC=C1C(=O)OC2(CCCCC2)OC1=O`, 0.615.
Consider `Cc1ccc(C(=O)OCC(=O)NCc2ccco2)cc1`, for which the z-score was -0.195.
As to `CC(C)CCNC(=O)c1ccc(CSCc2cccc(F)c2)o1`, the z-score is -3.86 (active).
For `CC(=C/C(=O)O)/C=C/c1cccs1`, the z-score was -0.429.
For `Cc1nc2cc(-c3ccc(Cl)cc3)nn2c(C)c1CCC(=O)NCc1ccco1`, the z-score is -0.0434.
In the case of `C=C(C)Cn1c(=S)[nH]c2ccccc2c1=O`, the z-score is -0.0946.
With `CCc1cc(=O)oc2cc3oc(C)c(C)c3cc12`, the z-score was -0.296.
Then `COC(=O)c1cccc(NC(=O)c2cnoc2C)c1`, with -0.126; and `N#CC1(P(=O)(c2ccccc2)c2ccccc2)CC1`, with -0.0596.
As for `COC(=O)C(NC(=O)COc1ccccc1)(Nc1nc2c(s1)CCCC2)C(F)(F)F` (stereo not drawn), the z-score came out at 2.96.
The compound `COc1ccc(NC(=S)Nc2ccc3nc(C)c(C)nc3c2)cc1` registered a z-score of -0.104.
`O=C(NC(=S)Nc1ccccc1N1CCOCC1)c1ccc(-c2cc(Cl)ccc2Cl)o1`: the z-score is 0.0698.
Consider `CCn1c(CCn2ccnc2C)n[nH]c1=S`, for which the z-score was 0.253.
For `N#Cc1c(N)sc2c1CCN(CCc1ccccc1)C2`, the z-score was 0.208.
With `CCOC(=O)CSc1cc(CS(=O)c2ccc(Cl)cc2)nc(-c2ccccc2)n1` (stereo not drawn), the z-score is 0.0352.
On to `CCOC(=O)CSc1nnc(Cc2ccccc2)n1-c1cccc(Cl)c1`, for which the z-score was -0.436.
Turning to `COc1ccc(C(C)N2CC34C=CC(O3)C(C(=O)O)C4C2=O)cc1` (stereo not drawn), the z-score was 0.302.
Take `CCN(CC)S(=O)(=O)c1ccc(/C=C/C(=O)Nc2ccc(F)c(F)c2F)cc1`: the z-score was determined as -0.0872.
Consider `O=C(CSc1nc(-c2ccccc2)c(-c2ccccc2)[nH]1)NCc1ccco1`, for which the z-score stood at -0.317.
`C=CCNC(=O)C1CC(=O)N(c2ccc(OCC(=O)Nc3ccc(C)cc3)cc2)C1` (stereo not drawn): the z-score was 0.104.
In the case of `Cc1cccc(NC(=O)CSc2nc3ccc(NC(=O)CSc4nnnn4-c4ccccc4)cc3s2)c1C`, the z-score is 0.181.
With `Cc1cc(NC(=O)c2ccc(N3C(=O)CCC3=O)cc2)no1`, the z-score was 0.412.
Then `Cn1c(C(=O)NCCCN2CCOCC2)cc2c(=O)n(C)c3ccccc3c21`, with 0.0335; and `CCCNc1c(N)c(=O)oc2ccccc12`, with -1.25; and `CCOC(=O)c1c(-c2ccc(Cl)cc2)c(C#N)c(=O)n(N)c1N`, with -0.497.
For the compound `Cc1ccc(-c2cc3cccc[n+]3cc2-c2ccc(C)cc2)cc1`, the z-score was -0.0109.
As for `O=C(NCC1CCCO1)C(c1ccc(F)cc1)N(Cc1ccc(F)cc1)C(=O)Cn1nnc(-c2cccs2)n1` (stereo not drawn), the z-score came out at 2.46.
Then `COc1cccc(CNC(=O)Cn2cc3c(n2)CCCCC3)c1`, with -0.00462; and `CCOC(=O)C1=c2s/c(=C\c3cccnc3)c(=O)n2C(N)=C(C(=O)OC)C1c1cccnc1` (stereo not drawn), with 0.984; and `COC(=O)c1ccc(NC(=O)CSc2nnc(COc3ccccc3)n2C)cc1`, with 11.8 (active).
`Cc1ccc(/C=N\NC(=O)c2cc([N+](=O)[O-])cc([N+](=O)[O-])c2)o1`: the z-score is 4.57 (active).
Under `CC(C)C(=O)Nc1ccccc1C(=O)OCC(=O)c1ccc2c(c1)OCCO2` stands -0.424; under `C1CCC2(CC1)OCC1(CO2)COC2(CCCCC2)OC1`, 3.83 (active).
In turn, `CC1CCCCN1CCCNC(=O)c1ccc2c(=O)n(CCc3ccccc3)c(=O)[nH]c2c1` (stereo not drawn) gave a z-score of 2.93.
On to `Cc1ccc(S(=O)(=O)NC2(C(F)(F)F)C(=O)Nc3c2c(=O)n(C)c(=O)n3C)cc1` (stereo not drawn), for which the z-score was -0.423.
Turning to `CC(C)C1Cc2c(sc3[nH]c(=S)n(Cc4ccccc4)c(=O)c23)CO1` (stereo not drawn), the z-score was 5.29 (active).
`CCOC(=O)c1sc2ncnc(NCc3ccco3)c2c1C`: the z-score was 14.7 (active).
`CCOC(=O)c1sc2nc(CSc3nc4ccccc4n3CC)[nH]c(=O)c2c1C` gave a z-score of 2.68.
As to `COCCn1c(SCC(=O)NCc2ccco2)nc2cccnc21`, the z-score is 0.0661.
For the compound `CSCCNC(=O)c1ccc(C(C)(C)C)cc1`, the z-score was -0.121.
For the compound `O=C1NC(=Nc2cccc(Cl)c2)SC1Cc1cccc(Cl)c1Cl` (stereo not drawn), the z-score is -0.324.
For `Cc1cccc(C(C)C)c1NC(=O)c1ccc(CN(c2ccccc2)S(=O)(=O)c2ccccc2)cc1`, the z-score is -0.0858.
In the case of `Clc1ccc2c(c1)C(C1=NCCN1)c1ccccc1CS2` (stereo not drawn), the z-score came out at 0.865.
`S=c1[nH]nc(COc2ccc(Cl)cc2)n1C1CCCCC1` came in with a z-score of 1.31.
The compound `Cc1ccc(Cn2c(SCC(=O)N3CC(=O)Nc4ccccc43)nc3ccccc3c2=O)cc1` showed a z-score of 1.31.
`Cc1onc(-c2ccccc2)c1C(=O)Nc1cccc2nsnc12`: the z-score is -0.396.
Take `Cc1ccccc1NC1=NC(=S)N(c2ccccc2)C12CCOC(C)(C)C2` (stereo not drawn): the z-score was 12.6 (active).
With `C=CCN1C(=O)C(CC(=O)Nc2ccccc2)SC1=Nc1c(C)n(C)n(-c2ccccc2)c1=O` (stereo not drawn), the z-score is 1.07.
`O=c1c2c3c(sc2nc2n1CCCCC2)CCCCC3`: the z-score was 8.38 (active).
As to `CCCc1nn(C)c2c(=O)[nH]c(-c3ccccc3OCC)nc12`, the z-score is -0.237.
`Cc1ccc(CNC(=O)C(=O)NCCCn2ccnc2)cc1` showed a z-score of -0.281.
As to `COc1ccc(N(CC(=O)Nc2nc3ccc(C)cc3s2)S(=O)(=O)c2c(C)nn(C)c2C)cc1`, the z-score came to 2.44.
`O=C(CSc1nnnn1-c1cccc(F)c1)Nc1nc2ccccc2s1`: the z-score stood at -0.0501.
With `O=C(COc1ccc(S(=O)(=O)N2CCOCC2)cc1)Nc1ccccc1C(F)(F)F`, the z-score was 1.25.
`CCc1ccc(/C=C/C(=O)c2ccc(N3CCOCC3)cc2)cc1`: the z-score came out at 0.286.
For the compound `C=CCNC(=S)Nc1sc2c(c1C(=O)OCC)CC(C)(CC)OC2` (stereo not drawn), the z-score was determined as 2.22.
Take `Cc1ccc(S(=O)(=O)NC(=NCC(=O)O)c2ccc(F)cc2)cc1`: the z-score is 0.317.
`Cc1c(Nc2nc3ccccc3nc2NS(=O)(=O)c2ccccc2)c(=O)n(-c2ccccc2)n1C`: the z-score is -0.716.
On to `C=CCN(CC=C)C(=S)NC(=O)/C=C/c1ccc(C)cc1`, for which the z-score was 4.57 (active).
Under `COc1ccccc1C(=O)NCC(=O)N/N=C/c1cc(Br)ccc1OC(=O)/C=C\c1ccco1` stands -0.122; under `Cc1nn(-c2ccc(F)cc2)c(Cl)c1/C=N/NC(=O)c1cccc(S(=O)(=O)N2CCCC2)c1`, -0.115; under `CC(C)=C1C2CCC1C1C(=O)N(c3nc(-c4ccc(C(C)C)cc4)c(C)s3)C(=O)C21` (stereo not drawn), -0.0235.
For `CCN(CC)S(=O)(=O)c1ccc(NC(=O)Cn2cnc3ccccc3c2=O)cc1`, the z-score is -0.403.
Then `Cc1cc(/C=C(/C#N)c2nc3ccccc3[nH]2)c(C)n1-c1cccc([N+](=O)[O-])c1`, with -0.533; and `CCc1ccc(C(C)NC(=O)c2cc(C)oc2C)cc1` (stereo not drawn), with -0.386; and `COc1cccc(Nc2nc(NCCO)c3ccccc3n2)c1`, with -0.496.
Take `O=C(CNc1ccccc1)N/N=C/c1ccc2c(c1)OCO2`: the z-score was -0.247.
With `C=CCn1c(-c2csc3c2CCC(C)C3)n[nH]c1=S` (stereo not drawn), the z-score was 0.494.
With `O=C(CCCCCNc1nc(=S)[nH]c2ccccc12)NCCc1ccccc1`, the z-score was 0.302.
As to `Cc1ccc(C)c(NS(=O)(=O)c2c(C)ccc3nsnc23)c1`, the z-score was -0.891.
